# Sampled rows, rich in hits. Any-hit rate of the full collection: about 7.7%.
# RE007 growth inh = less growth of the S. pombe RE007 Vpr strain | S. pombe RE007 Vpr strain, BacTiter-Glo ATP luminescence, 24 h | Potency, µM (series often up to 92.2 µM), actives largely listed as inhibitors | 360,000 compounds, 0.21% hits; active = well fitted falling curve with a large enough effect; inconclusive = small, poorly fitted or top-dose-only effect; inactive = no such curve, though single readings can be large or run the other way; note: nearly all actives have a fitted effect of over 50% in size
#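 Fission yeast RE007 carrying one integrated HIV-1 vpr copy, seeded at OD 0.01 in PMG+AL medium with 23 nL pinned compound. Grown 24 h at 30 degrees; viability read by BacTiter-Glo luminescence after 5 min.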
# Sm TGR inh = inhibitors of Schistosoma mansoni thioredoxin glutathione reductase. 360,000 compounds, 3% hits. purified TGR, DTNB reduction, TNB absorbance 405 nm. Potency, µM (doses to about 114 µM), most hits filed as inhibitors. Q962Y6; note: nearly all actives have a fitted effect of over 60% in size
#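 First, TGR (20 nM dispensed) and NADPH were mixed with compound. Second, a 15 min room-temperature incubation followed. Third, further NADPH and then DTNB were added to start the reaction. Finally, TNB absorbance was monitored kinetically.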
# FMDV inh = antivirals against foot and mouth disease virus | FMDV antiviral cell-based qHTS | Potency, µM (series often up to 57.9 µM), most hits filed as inhibitors | 410,000 compounds, 1.2% hits | AID 1159524; calls by dose curve; tested in HEK293T cells; note: read-out not given here; nearly all actives have a fitted effect of over 45% in size
# Tb PYK inh = inhibitors of Trypanosoma brucei pyruvate kinase; Q57TT1; TbPYK enzyme, Kinase-Glo Plus ATP luminescence, 45 min; Potency, µM (titrated, usually from 76.8 µM), hits mostly inhibitors; 410,000 compounds, 0.12% hits; note: nearly all actives have a fitted effect of over 50% in size
#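 In this concentration-response screen, enzyme-free wells defined baseline while DMSO plates tracked drift. Each reaction combined TbPYK, substrate, compound and 130 uM ADP for 45 min at room temperature. Kinase-Glo Plus luminescence gave the signal.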
# HCMV antiviral = human cytomegalovirus inhibition; HFF cells, HCMV-luciferase reporter, 72 h; active compounds read low; AID 1259415; 410,000 compounds, 4.5% hits; activity change, negative = inhibition, % at 57.5 µM; in the data active = activity change below about -60%; inconclusive = no clear call, values can overlap the other calls; inactive = above about -39%
#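 Luciferase read-out from HCMV-luciferase-infected HFFs (MOI 1 PFU/cell) 72 h post infection at 37C; compounds added after 16 h cell attachment; activity normalized between buffer-only basal and Salinomycin (10uM) inhibitor controls.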
# FBPA Giardia inh = Giardia lamblia aldolase inhibition; purified Giardia FBPA; Potency, µM (titrated, usually from 59.6 µM), usual class: inhibitors; AID 2451; A8B2U2; 290,000 compounds, 0.71% hits; note: nearly all actives have a fitted effect of over 55% in size
# Target sequence (A8B2U2 whole entry, looked up): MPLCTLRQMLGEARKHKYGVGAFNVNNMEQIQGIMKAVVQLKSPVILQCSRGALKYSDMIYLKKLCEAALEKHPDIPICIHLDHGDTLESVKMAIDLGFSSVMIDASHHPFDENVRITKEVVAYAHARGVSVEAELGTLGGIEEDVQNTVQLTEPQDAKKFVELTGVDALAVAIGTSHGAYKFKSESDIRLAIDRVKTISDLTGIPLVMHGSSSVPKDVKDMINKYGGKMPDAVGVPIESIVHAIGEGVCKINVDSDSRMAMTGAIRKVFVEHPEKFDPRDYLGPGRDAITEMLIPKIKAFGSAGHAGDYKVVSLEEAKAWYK
#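 Giardia FBPA (40 nM reagent) was preincubated 10 min at RT with compound (up to 57.5 uM final), then substrate plus GAPDH/TPI/NAD/arsenate coupling system with diaphorase/resazurin was added; resorufin fluorescence (525/598 nm) was read after 20 min.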
# Numbers stand for hits; – = inactive; ? = inconclusive; · = not tested or not shown; [ ] = another dose, or the depositor's remark. Unless noted, calls come from the whole dose curve; as a rule, active = well fitted curve in the direction sought with a large enough effect; inconclusive = small, poorly fitted or top-dose-only effect, or another doubt; inactive = no such curve, though single readings can be large; an effect the other way counts as inactive or inconclusive.
SMILES,RE007 growth inh,Sm TGR inh,FMDV inh,Tb PYK inh,HCMV antiviral,FBPA Giardia inh
Cc1ccc(-n2sc3ccccc3c2=O)cc1,6.3µM,?,–,7.9µM,–,?
O=C(CN1CCCN(Cc2cccc(F)c2)S1(=O)=O)Nc1ccc2c(c1)OCCO2,·,–,–,–,–,·
CCOC(=O)c1c(NC(=O)C2CCCCC2)sc2c1CCN(CC)C2,–,–,–,–,–,?
CC(C)CNc1c2c(nc3ccccc13)CCC2,–,–,?,–,-68.2,–
OCCCNc1c2ccccc2nc2ccccc12,–,–,–,–,-102.0,–
COc1cc(/C=N/NC(=Nc2ccc(C)cc2)c2nc3ccccc3s2)ccc1O,–,–,18µM,–,-68,–
O=C(O)c1cccc2[nH]c(C(F)(F)F)nc12,–,–,–,–,–,–
CCCCC/C=C\C/C=C\CCCCCCCC(=O)O,·,·,–[6.7 µM],–,·,–
COc1ccc(C(=O)C(CN2CCOCC2)c2ccccc2)cc1F (stereo not given),?,–,?,–,-105,–
Cc1c(C(C)(C)C)c(C=S)n2ccccc12,–,2.24µM,–,–,–,–
Nc1ncc(-c2ccc([N+](=O)[O-])cc2)cn1,–,–,–,–,-95,–
Cc1cccc(C(=O)Nc2ccc(N3CC=C(c4ccccc4C)CC3)c(C(=O)O)c2)c1,·,–,–,–,–,·
CCC(=Nc1ccc(N)cc1)C1=C(O)C(C(=O)OC)C(C)(C)CC1=O (stereo not given),–,?,·,–,·,1.1µM
COc1ccccc1Nc1nnc(SCC(=O)c2cc(C)n(CC3CCCO3)c2C)s1 (stereo not given),–,–,–,–,-76,–
CN1CCN(CCCNC(=O)c2cnn(-c3ccc(F)cc3)c2-n2cccc2)CC1,·,–,–,–,–,·
COc1ccc(NC(=S)Nc2ccc(N(C)C(C)=O)cc2)cc1,–,–,–,–,-98,–
Cc1cnc(NC(=O)CN2CCN(c3ccccn3)CC2)s1,–,–,–,–,-97,–
CCCCn1c(CNC(=O)C23CC4CC(CC(C4)C2)C3)nnc1SCC(=O)Nc1ccc(F)cc1,·,–,–,–,–,·
CC(=O)c1ccc(-c2ccc(C(=O)NCC(c3ccc(F)cc3)N3CCOCC3)o2)cc1 (stereo not given),–,–,–,–,–,·
CC[C@@H](C(=O)[C@@H](C)[C@@H](O)[C@H](C)[C@@H]1O[C@@H]([C@@H](CC)C(=O)O)CC[C@@H]1C)[C@H]1O[C@]2(C=C[C@@H](O)[C@]3(CC[C@@](C)([C@H]4CC[C@](O)(CC)[C@H](C)O4)O3)O2)[C@H](C)C[C@@H]1C,–,·,?,–,-98.1,·
Cc1ccc(-c2cn(-c3ccc(OC(F)F)cc3)c3[n+]2CCCCC3)cc1,–,–,–,–,-88.6,–
CC(=O)c1ccccc1OCc1ccc(S(=O)(=O)Cc2ccccc2)cc1,–,–,?,–,-70.5,–
O=C(CSc1nnc(-c2ccc(O)cc2)n1Cc1ccccc1)NNC(=O)c1ccc(Br)cc1,–,–,–,–,-68,–
Cc1ccccc1CSc1nnc2[nH]c(=O)cc(-c3ccccc3)n12,·,–,–,–,–,·
Cc1cc2c(c(-c3cnccn3)c1)OC(CNC(=O)c1c(F)cccc1Cl)C2 (stereo not given),·,·,–,·,·,·
SMILES,RE007 growth inh,Sm TGR inh,FMDV inh,Tb PYK inh,HCMV antiviral,FBPA Giardia inh
COc1ccc(C(=O)c2sc3nc(C)cc(-c4cccs4)c3c2N)cc1OC,–,–,?,–,-61,–
CCCCCCCCCCCNC(=O)c1ccoc1C,–,18µM,–,–,–,–
CC(C)c1ccc(OCc2ccc(C(=O)O)o2)cc1,–,–,10µM,–,–,?
O=C(CN1CC(=O)Nc2ccccc21)Nc1ccc(F)c(F)c1,–,32µM,–,–,–,?
Cc1ccc(C)c(S(=O)(=O)NCc2nc(N3CCCC3)c3cc(Cl)ccc3n2)c1,·,·,–,·,·,·
Cc1ccccc1N1CCN(C2CCCN(C(=O)c3ccccn3)C2)CC1 (stereo not given),–,–,–,–,–,·
FC(F)Sc1ccc(NC(=S)NC(c2ccccc2)c2ccccc2)cc1,–,–,?,–,-97.6,–
COc1ccc(CN2C[C@H](Sc3nc4ccccc4[nH]3)C[C@H]2C(=O)N2CCCN(C)CC2)cc1C,·,·,–,·,·,·
CCN(CC)C(=O)CSc1nc2cc3c(cc2c(=O)n1CCCC(=O)NCCc1ccc(OC)c(OC)c1)OCO3,–,–,–,–,-67.2,–
O=C(N=Nc1c(O)[nH]c2ccccc12)c1cccc(S(=O)(=O)Nc2ccccc2Cl)c1,–,–,–,–,-72,–
CCc1ccc(O)c(C(=O)c2cnc3cc(-c4ccc(C)cc4)nn3c2)c1,·,–,–,–,–,·
O=c1[nH]c2ccccc2n1C1CCN(C(c2ccccc2OC(F)(F)F)c2nnnn2Cc2ccccc2)CC1 (stereo not given),–,·,?,–,-69.4,·
CCOc1ccc(-n2c(=O)c3c(C)c(C)sc3n(Cc3c(F)cccc3Cl)c2=O)cc1,·,–,–,–,–,·
CC(=O)Nc1sc2c(c1C(c1ccccn1)N1CCN(C)CC1)CCCC2 (stereo not given),–,–,–,–,–,–
CC(=O)c1sc(C(=O)O)c(-c2ccco2)c1-c1ccco1,–,20µM,–,?,–,?
CC(C)C[C@@H](CN1CCC[C@@H]1CN1C(=S)NC[C@@H]1Cc1ccc(O)cc1)N1C[C@H](Cc2ccc(O)cc2)N(CC2CCCCC2)C1=S,–,·,–,–,-100,·
CC(C)(C)C(=O)N(Cc1ccc(Cl)cc1)c1cnccn1,·,–,?,–,-64,–
CCOC(=O)C1=C(C(=O)OCC)C2N(Cc3ccc(Br)cc3)c3ccccc3[C@@]23C[C@@H](C(=O)OC)N(S(=O)(=O)c2ccc(F)cc2)C3=N1 (stereo not given in full),·,·,·,·,–,·
Cc1cccc(C)c1OCC(=O)N(Cc1ccc(Cl)cc1)CC1CCCO1 (stereo not given),·,–,–,–,–,·
O=C1CC(N2CCCCCC2)C(=O)N1c1ccc2c(c1)OCO2 (stereo not given),6.3µM,7.9µM,·,–,–,–
Cc1cccc(C)c1-n1nnnc1C(c1cccc2ccccc12)N1CCC(n2c(=O)[nH]c3ccccc32)CC1 (stereo not given),–,·,–,–,–,·
C[C@]12CCC(=O)C=C1CC[C@@H]1C2[C@H](O)C[C@]2(C)C(=O)CCC12 (stereo not given in full),–,–,–,–,–,–
Cc1nc(Nc2ccccc2)c2nc(-c3ccccc3)n(CCN3CCOCC3)c2n1,·,·,·,·,·,–
CC(C)OC(=O)CSc1nnc2c(n1)[nH]c1ccc(F)cc12,–,–,?,–,-88.0,–

# From PubChem
